An excerpt weighted towards active compounds, which were near 20% of everything screened.
Pf growth 96h = Primary qHTS for delayed death inhibitors of the malarial parasite plastid, 96 hour incubation; P. falciparum luciferase reporter growth, 96 h; actives 6.9% (n = 320,000); Potency, µM (top dose mostly 28.7 µM), for inactives: top-dose activity change, negative = inhibition, usual class: inhibitors; AID 504834, 2011; also: potency is read from the fitted curve at half-maximal effect; % is scaled to controls: 0 for no effect and ±100 for the full control effect
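P. falciparum expressing integrated firefly luciferase grown in erythrocytes (2% hematocrit, 0.05% parasitemia final) with compounds for 96 hours at 37 C, 5% CO2. Growth inhibition read as loss of luminescence after adding luciferase detection reagent.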
CHX counter = Cycloheximide Counterscreen for Small Molecule Inhibitors of Shiga Toxin. cell reporter, cycloheximide protein synthesis inhibition counterscreen. max response, %. actives 12% (n = 300,000). AID 2314, 2010; in the data active = max response mostly above about 13%, no sharp cut-off; inactive = mostly below about 14%; also: read at 38.3 µM for the half of the compounds with a filed dose; 0% is about no effect
HCMV inh = qHTS Assay for inhibitors of the human cytomegalovirus (HCMV) | HFF cells, HCMV-luciferase reporter, 72 h; hits give low values | activity change, negative = inhibition, % at 57.5 µM | actives 4.5% (n = 410,000); in the data active = activity change below about -60%; inconclusive = no clear call, values can overlap the other calls; inactive = above about -39%; also: % is scaled to controls: 0 for no effect and ±100 for the full control effect
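Two-dose cell screen: HFF monolayers treated with compounds and infected with luciferase-expressing HCMV at 1 PFU/cell, 72 h at 37C, then lysed for luciferase measurement.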
Shiga toxin inh = A qHTS for Small Molecule Inhibitors of Shiga Toxin. Vero cells, Shiga toxin protein synthesis inhibition reporter. inhibition, % at 38.7 µM. actives 9.2% (n = 290,000); in the data active = inhibition mostly above about 28%, no sharp cut-off; inactive = mostly below about 43%; also: 0% is about no effect
Pf growth 48h = Primary qHTS for delayed death inhibitors of the malarial parasite plastid, 48 hour incubation | Potency, µM (doses to about 28.7 µM), for the others: top-dose activity change, negative = inhibition, hits mostly inhibitors | P. falciparum luciferase growth in erythrocytes, 48 h | actives 5.9% (n = 310,000) | AID 504832, 2011; also: potency is read from the fitted curve at half-maximal effect; % is scaled to controls: 0 for no effect and ±100 for the full control effect
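Cell-based growth assay: transgenic P. falciparum expressing firefly luciferase, cultured in red cells within RPMI 1640 containing 0.5% w/v Albumax, 24 mM bicarbonate and gentamycin. A drop in luciferase activity indicates inhibition.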
Numbers without * were called inactive; ? = inconclusive; · = no result given; + = active, no number; [ ] = dose if it differs, or a comment. Unless noted, calls follow the shape of the dose curve; as a rule, active = well fitted inhibition curve with a large enough effect; inconclusive = small, poorly fitted or top-dose-only effect, or another doubt; inactive = no such curve, though single readings can be large or run the other way.

SMILES	Pf growth 96h	CHX counter	HCMV inh	Shiga toxin inh	Pf growth 48h
N#C/C(=C/c1ccc(N2CCCCCC2)o1)c1ccc(Cl)cc1	·	26	·	22	·
COC(=O)c1ccc(NC(=O)c2ccc(NC(=O)C3CCCO3)cc2)cc1 (stereo unspecified)	1%	7	?	-13	?
COc1ccc2c(c1OC)C(CC(C)=O)N1CCc3cc4c(cc3C1C2=O)OCO4 (stereo unspecified)	·	·	14	·	·
CCCc1[nH]n(-c2nc3ccccc3s2)c(=O)c1C=NCCCOC	-15%	22	-25	37	-20%
CC(=O)Nc1ccc(/C=N/NC(N)=S)cc1	-3%	6	·	-5	1%
CCCOc1ccc(C2C(=O)N(C3CCCCCC3)CC(=O)N2CCCOCC)cc1OC (stereo unspecified)	·	·	-31	·	·
COC(=O)c1ccc(-n2c(C)cc(C(=O)COC(=O)CC3Sc4ccccc4NC3=O)c2C)cc1 (stereo unspecified)	?	21*	-6	26*	-21%
O=C(CCc1ccccc1O)N/N=C/c1ccc(Sc2cccc3cccnc23)o1	3.7µM*	7	-39	25	·
COc1ccccc1Nc1c2c(nc3ccc(NC(=O)c4ccccc4F)cc13)CCCC2	·	·	-100*	·	·
COc1ccccc1NC(=O)CSc1nnc(-c2ccccc2)o1	?	18	103	59	·
O=C(Nc1ccc2c(c1)OCO2)N1CCC(CO)(CC2CCCCO2)CC1 (stereo unspecified)	-7%	17*	4	46*	-14%
CC(=O)N1CCN(c2ccc(NC(=O)c3ccccc3Cl)cc2)CC1	88%	-1	33	3	20%
COc1ccc(COn2nnc3ccc(S(=O)(=O)N4CCOCC4)cc32)cc1F	?	·	-27	·	?
O=C(Nc1cccc(O)c1)c1cccc(S(=O)(=O)N2CCCCCC2)c1	2%	23*	?	44*	4%
COC(=O)C1=CN(Cc2ccc(C)cc2)C=C(C(=O)OC)C1c1ccc(F)c(F)c1	15%	-2	·	-1	6.6µM*
COc1ccc(OC)c(N(CC(=O)Nc2cccnc2)S(=O)(=O)c2ccccc2)c1	?	-2	-11	-5	·
CC(C)(C)C1CCC2(CC1)C(C#N)=C(SCC(=O)NC1CCCCC1)NC(=O)C2C#N (stereo unspecified)	2%	-3	-63*	-13	?
O=C(N/N=C/c1cccnc1)c1ccc([N+](=O)[O-])cc1	?	-2	-8	19	-3%
Cc1cccc(C(=O)N/N=C/c2coc3ccccc3c2=O)c1	-10%	16	18	15	11%
CCOc1ccc(NC(=O)C(C)NC(=O)c2ccccc2Cl)cc1S(=O)(=O)N1CCCC1 (stereo unspecified)	?	·	0	·	?
COc1cc2c(cc1OC)C(c1cc(C)ccc1C)CC(=O)N2 (stereo unspecified)	?	1	56	-19	-1%
CC(C)N1CCC(=NNC(=O)c2ccccc2[N+](=O)[O-])CC1	-9%	-1	-10	2	11%
CCc1cccc(NC(=O)CSc2ncc3c(n2)-c2ccc(Cl)cc2N(Cc2ccccc2)S3(=O)=O)c1	·	·	-3	·	·
COCCNc1nnc(SC(C)C(=O)Nc2ccc(-c3nc4ccc(C)cc4s3)cc2)s1 (stereo unspecified)	?	28*	30	93*	5%
COCCNC(=O)c1ccccc1-c1nc(-c2ccccc2OC)no1	?	15*	0	35	31%
SMILES	Pf growth 96h	CHX counter	HCMV inh	Shiga toxin inh	Pf growth 48h
COc1cccc2cc(C(=O)Oc3ccccc3)c(=O)oc12	13µM*	-2	72	-14	6%
COc1ccc(NC(=O)Nc2ccc3c(c2)CCC3)cc1OC	?	17*	-34	56	-9%
Cc1nc(N2CCN(S(=O)(=O)c3ccc(F)cc3)CC2)c2c(-c3cccs3)csc2n1	?	13	-66*	-2	?
COc1ccccc1C1CC(c2ccc(Br)cc2)=NN1C(=O)c1cccnc1 (stereo unspecified)	1.9µM*	3	35	3	4.1µM*
Cc1ncc([N+](=O)[O-])n1CC(=O)N/N=C/c1ccc(F)cc1	?	0	?	-11	1%
CC(Oc1ccc(Cl)cc1Cl)C(=O)Nc1ccc(N2CCN(C)CC2)cc1 (stereo unspecified)	69%	-2	15	-12	13µM*
Cc1ccc(NC(=O)CSCc2ccco2)cc1	17%	23*	-17	105*	69%
CCCCN1C(=O)C(=O)NC[C@@H]1CCCCN	·	·	4	·	·
CCN1CCN(CCCNC(=O)c2ccc3nc(Cc4ccc(OC)cc4)oc3c2)CC1	·	·	-14	·	·
CC(C)(O)C#Cc1ccc([C@@H]2C[C@H]3CN(c4ccccc4)C(=O)[C@]34CCCN24)s1	-3%	6	-99*	19	?
CN(C)C(=O)c1cn(-c2ccccc2)c(=O)c2ccccc12	?	-6	78	-11	3%
O=C(N/N=C/c1cnc2ccccc2n1)c1cccc(F)c1	20%	27*	39	+	67%
CCOc1ccc(NC(=O)Cn2c(=O)c(CNc3ccc(CC)cc3)cc3cc4c(cc32)OCO4)cc1	·	·	9	·	·
CC(=O)c1ccc(NC(=O)N2CCCC(C(=O)c3ccc4c(c3)OCO4)C2)cc1 (stereo unspecified)	?	16*	16	53*	38%
c1ccc(-c2nc(-c3ccco3)cs2)nc1	78%	30*	31	107*	105%
CSCc1ccc(C(=O)NCc2ccccc2)cc1	87%	31*	32	27	56%
C=CCn1c(SCc2ccccc2Cl)nnc1-c1sc2nc(C)cc(C)c2c1N	?	1	-12	2	12µM*
CCN(CC)S(=O)(=O)c1cccc(NC(=O)COC(=O)c2cc(C)oc2C)c1	6%	-5	6	-13	·
COc1cccc2cc(C(=O)OC3CCN(C)CC3)c(=O)oc12	12µM*	1	-33	-9	5%
COCCNC(=O)C(=O)Nc1cc2c3c(c1)C(C)C(=O)N3CCC2 (stereo unspecified)	104%	-5	60	17	34%
Cc1ccc(S(=O)(=O)c2cnc(-c3ccccc3)nc2N2CCCCC2)cc1	-8%	0	?	31	13µM*
CC1C(=O)c2ccccc2CC1C(=O)O (stereo unspecified)	·	·	-15	·	·
CCOc1ccc(N(CC(=O)NC2CCC(C)CC2)S(=O)(=O)c2c(C)noc2C)cc1 (stereo unspecified)	?	-1	35	10	?
COc1ccc(NC(=O)N2CCC(C(=O)c3ccc4c(c3)OCCO4)CC2)cc1	20%	21*	-10	25	?
COc1ccc(NC(=O)CSc2nc3ccsc3c(=O)n2CCC(=O)O)cc1	·	·	-18	·	·
SMILES	Pf growth 96h	CHX counter	HCMV inh	Shiga toxin inh	Pf growth 48h
Cc1cc(-c2cc(N)n(-c3ccccc3)n2)c(C)n1C1CCCC1	34%	36*	30	40*	?
O=C(c1ccccc1)N1N=C(c2ccc(F)cc2)CC1c1ccc(F)cc1 (stereo unspecified)	·	·	-13	·	·
O=C1C=C(c2ccc3c(c2)oc2ccccc23)C[C@@H](c2ccc3c(c2)OCO3)C1	?	·	9	·	-5%
O=C(COC(=O)c1ccc(CO)cc1)Nc1ccc2ccccc2c1	19%	·	22	·	0%
COc1ccc(S(=O)(=O)N2CCCc3ccccc32)cc1[N+](=O)[O-]	-1%	-5	?	-8	1%[0.00184 µM]
S=C(NCCc1ccccc1)N1CCC2CC1c1c(Cl)cccc12 (stereo unspecified)	·	·	-1	·	·

Source: PubChem
